# Source: PubChem BioAssay (NCATS)
# Unmarked numbers belong to inactive results. Inconclusive results are not listed. A call without a number means that no potency is given here. The source made the active and inactive calls. Unless noted, calls follow the shape of the dose curve; as a rule, active = well fitted curve in the direction sought with a large enough effect; inconclusive = small, poorly fitted or top-dose-only effect, or another doubt; inactive = no such curve, though single readings can be large; an effect the other way counts as inactive or inconclusive.
# How the values were obtained:
# [1] = AP1 Signaling Pathway (AID 357; active = well fitted curve in either direction with a large enough effect, not every such curve was filed as active;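 also: ME-180 reporter cells stimulated with EGF at its EC50 level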); conditions: ME-180 (cervical carcinoma) AP-1-bla reporter, EGF-induced, beta-lactamase ratio, 5 h; at 17.2 µM (top of the series) unless noted
# Procedure, shortened: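 First, ME-180 AP-1-bla cells were cultured overnight at 37 °C in low-serum Opti-MEM. Next, titrated compounds with EC50 EGF were incubated 5 hours. Finally, CCF4 was added for 2.5 hours and the 460/530 nm ratio recorded.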
# [2] = Stat Signaling Pathway (AID 446; active = well fitted curve in either direction with a large enough effect, not every such curve was filed as active;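 also: ME-180 cervical cancer cells given 40 pM IL-6 alongside compound; SIE-controlled beta-lactamase reporter measured as 460/530 nm FRET emission ratio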)
# Procedure, shortened: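 Compound effects on IL-6-induced STAT reporter activity were measured in ME-180 cells. After overnight culture, cells were co-treated with 40 pM IL-6 for 5 hrs before beta-lactamase substrate loading at room temperature.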
# [3] = molecular target: Glucocorticoid receptor (Homo sapiens) (UniProt P04150); experiment: GR-GFP Redistribution (AID 450;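 active = compounds whose dose series gives a full or clear partial fitted curve of increased nuclear translocation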; also: potency is read from the fitted curve at half-maximal effect); conditions: U2OS GR-GFP nuclear translocation, laser cytometry, 2 h
# Glucocorticoid receptor (Homo sapiens), sequence (P04150 whole entry, looked up, the tested form may be a part): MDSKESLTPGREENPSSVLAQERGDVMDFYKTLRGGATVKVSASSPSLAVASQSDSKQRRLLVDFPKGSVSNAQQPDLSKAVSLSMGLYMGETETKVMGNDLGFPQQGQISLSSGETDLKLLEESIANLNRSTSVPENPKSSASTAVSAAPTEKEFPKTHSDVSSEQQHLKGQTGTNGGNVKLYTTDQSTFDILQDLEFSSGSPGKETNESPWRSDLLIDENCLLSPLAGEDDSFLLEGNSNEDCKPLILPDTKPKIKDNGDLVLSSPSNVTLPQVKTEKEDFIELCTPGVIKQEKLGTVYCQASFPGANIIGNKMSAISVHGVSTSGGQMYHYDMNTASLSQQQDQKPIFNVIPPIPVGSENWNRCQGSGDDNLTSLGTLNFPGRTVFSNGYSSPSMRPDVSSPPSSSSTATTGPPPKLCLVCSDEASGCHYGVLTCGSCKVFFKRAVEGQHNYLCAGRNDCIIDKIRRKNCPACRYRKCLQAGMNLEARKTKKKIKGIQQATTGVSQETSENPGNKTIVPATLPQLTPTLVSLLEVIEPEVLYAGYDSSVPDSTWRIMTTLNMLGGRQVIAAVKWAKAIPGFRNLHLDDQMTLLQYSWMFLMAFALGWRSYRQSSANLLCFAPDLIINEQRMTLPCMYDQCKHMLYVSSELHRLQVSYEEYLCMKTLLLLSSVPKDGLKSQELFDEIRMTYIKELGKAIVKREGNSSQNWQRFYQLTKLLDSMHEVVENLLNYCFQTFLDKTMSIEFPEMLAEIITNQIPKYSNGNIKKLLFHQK
# [4] = molecular target: Mitogen-activated protein kinase 10 (Mus musculus) (UniProt Q61831); experiment: JNK3 AlphaScreen Assay (AID 530; active = well fitted curve in either direction with a large enough effect, not every such curve was filed as active;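 also: kinase came from lysate of stimulated human HepG2 cells; signal reports phosphorylation of biotinylated GST-cJun 1-79 at Ser73 with 10 µM ATP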)
# Procedure, shortened: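 Kinase buffer: 20 mM Tris-HCl pH 7.6, 10 mM MgCl2, 1 mM DTT, 0.1 mM Na3VO4, 0.01% Tween-20; ATP 10 uM. Substrate biotin-GST-cJun(1-79), enzyme from activated HepG2 lysates. Detection by Ser73 phospho-antibody AlphaScreen.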
# [5] = molecular target: 3',5'-cyclic-AMP phosphodiesterase 4B (Homo sapiens) (UniProt Q07343); experiment: qHTS Assay for Inhibitors of PDE-IV (AID 607; active = well fitted activation curve with a large enough effect in the main read-out, with a control signal flat, not every such curve was filed as active)
# 3',5'-cyclic-AMP phosphodiesterase 4B (Homo sapiens), sequence (Q07343 whole entry, looked up): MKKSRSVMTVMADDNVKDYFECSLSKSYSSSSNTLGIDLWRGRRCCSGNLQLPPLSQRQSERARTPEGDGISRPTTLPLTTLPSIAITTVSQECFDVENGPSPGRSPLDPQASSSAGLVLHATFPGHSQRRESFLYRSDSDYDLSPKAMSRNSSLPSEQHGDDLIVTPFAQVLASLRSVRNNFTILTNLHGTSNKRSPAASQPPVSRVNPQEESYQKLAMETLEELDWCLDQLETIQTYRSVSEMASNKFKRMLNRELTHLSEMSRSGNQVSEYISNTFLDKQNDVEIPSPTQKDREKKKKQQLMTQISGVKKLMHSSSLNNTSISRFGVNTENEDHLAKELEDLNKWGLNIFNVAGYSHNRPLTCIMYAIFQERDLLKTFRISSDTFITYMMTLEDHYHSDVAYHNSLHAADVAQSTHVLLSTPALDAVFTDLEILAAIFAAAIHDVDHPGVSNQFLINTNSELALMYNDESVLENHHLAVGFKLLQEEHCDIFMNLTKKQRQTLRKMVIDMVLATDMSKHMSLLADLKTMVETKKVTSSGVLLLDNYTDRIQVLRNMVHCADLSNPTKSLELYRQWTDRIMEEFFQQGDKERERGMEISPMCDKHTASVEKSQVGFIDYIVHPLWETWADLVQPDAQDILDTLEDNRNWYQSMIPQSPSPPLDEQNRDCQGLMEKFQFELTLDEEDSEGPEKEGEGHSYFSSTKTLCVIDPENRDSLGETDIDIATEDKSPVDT
# Procedure, shortened: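 ACTOne HEK293 cells carry a modified cAMP-gated CNG channel and express endogenous PDE4; plated 1000 cells/well, compounds up to 22.9 uM final. Membrane-potential dye fluorescence (ex 535/em 590) was read; parental cells received 10 uM forskolin + 100 uM RO 20-1724.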
# [6] = molecular target: Guanine nucleotide-binding protein G(i) subunit alpha-1 (Homo sapiens) (UniProt P63096); experiment: qHTS Assay for Inhibitors of RGS12 GoLoco Motif Activity (Green Fluorophore) (AID 879);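 also: negative values mean loss of peptide binding seen as reduced polarization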
# Procedure, shortened: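 A drop in FITC polarization marked displacement of the FITC-tagged RGS12 GoLoco peptide (10 nM) from Gαi1 (50 nM). Compounds were incubated 10 min at room temperature in Tris pH 7.5 buffer containing 150 mM NaCl, 0.1 mM GDP and 0.05% NP40; unlabeled peptide titration served as control.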
# [7] = molecular target: Cytochrome P450 2C9 (Homo sapiens) (UniProt P11712); experiment: qHTS Assay for Inhibitors and Substrates of Cytochrome P450 2C9 (AID 883); also: nearly all actives have a fitted effect of over 60% in size; also: potency is read from the fitted curve at half-maximal effect
# Cytochrome P450 2C9 (Homo sapiens), sequence (P11712 whole entry, looked up): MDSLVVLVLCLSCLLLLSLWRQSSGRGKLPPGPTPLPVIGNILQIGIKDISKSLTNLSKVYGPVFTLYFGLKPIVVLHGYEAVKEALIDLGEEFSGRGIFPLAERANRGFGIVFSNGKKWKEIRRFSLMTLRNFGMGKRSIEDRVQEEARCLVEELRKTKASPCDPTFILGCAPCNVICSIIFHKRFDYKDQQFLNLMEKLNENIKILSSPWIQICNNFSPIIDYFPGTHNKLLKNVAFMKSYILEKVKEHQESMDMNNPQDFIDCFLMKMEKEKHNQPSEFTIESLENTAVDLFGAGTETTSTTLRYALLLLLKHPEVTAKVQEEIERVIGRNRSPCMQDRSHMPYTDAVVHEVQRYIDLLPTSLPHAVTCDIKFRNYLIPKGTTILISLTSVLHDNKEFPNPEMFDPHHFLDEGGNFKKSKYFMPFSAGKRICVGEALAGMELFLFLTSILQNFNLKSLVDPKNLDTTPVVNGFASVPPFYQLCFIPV
# Procedure, shortened: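 Turnover of Luciferin-H (100uM, KM) by 10nM human CYP2C9 was measured over 60 min at 37C with NADPH regeneration; inhibitors and some substrates reduce luminescence. Data normalized to sulphaphenazole 57uM.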
# [8] = molecular target: Cytochrome P450 3A4 (Homo sapiens) (UniProt P08684); experiment: qHTS Assay for Activators of Cytochrome P450 3A4 (AID 885); also: nearly all actives have a fitted effect of over 65% in size
# Cytochrome P450 3A4 (Homo sapiens), sequence (P08684 whole entry, looked up): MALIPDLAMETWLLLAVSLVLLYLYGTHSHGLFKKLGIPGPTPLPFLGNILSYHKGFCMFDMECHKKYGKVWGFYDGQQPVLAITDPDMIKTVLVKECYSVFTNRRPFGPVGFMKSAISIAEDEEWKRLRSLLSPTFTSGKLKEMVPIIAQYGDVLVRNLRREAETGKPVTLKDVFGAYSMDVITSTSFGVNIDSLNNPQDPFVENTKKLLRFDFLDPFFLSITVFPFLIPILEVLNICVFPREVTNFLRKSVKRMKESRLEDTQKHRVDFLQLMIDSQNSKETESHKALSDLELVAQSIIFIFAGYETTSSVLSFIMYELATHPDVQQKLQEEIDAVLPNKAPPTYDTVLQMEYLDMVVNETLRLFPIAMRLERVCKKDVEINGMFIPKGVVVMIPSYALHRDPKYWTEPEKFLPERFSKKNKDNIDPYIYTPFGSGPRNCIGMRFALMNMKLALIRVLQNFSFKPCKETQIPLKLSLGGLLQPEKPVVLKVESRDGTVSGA
# Procedure, shortened: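 CYP3A4 activity: Luciferin-PPXE O-dealkylation, 25uM substrate, 200mM KPO4, RT throughout. Read-out is luciferase luminescence; higher values reflect activation.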
# [9] = qHTS Assay for Identification of Small Molecule Agonists for Thrombopoietin (TPO) Signaling Pathway (AID 917)
# Procedure, shortened: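 Quantitative HTS for pathway activators: compounds were pin-transferred onto IL-3-starved Ba/F3 cells expressing human TPO receptor, TPO was added at its EC50 (26 pM final), and after 24 hrs at 37 C reporter luciferase was measured.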
# [10] = molecular target: Muscarinic acetylcholine receptor M1 (Rattus norvegicus) (UniProt P08482); experiment: qHTS Assay for Antagonists of Acetylcholine Muscarinic M1 Receptor: Kinetic Measurement of Intracellular Calcium Response (AID 943); also: potency is read from the fitted curve at half-maximal effect; nearly all actives have a fitted effect of over 75% in size
# Muscarinic acetylcholine receptor M1 (Rattus norvegicus), sequence (P08482 whole entry, looked up): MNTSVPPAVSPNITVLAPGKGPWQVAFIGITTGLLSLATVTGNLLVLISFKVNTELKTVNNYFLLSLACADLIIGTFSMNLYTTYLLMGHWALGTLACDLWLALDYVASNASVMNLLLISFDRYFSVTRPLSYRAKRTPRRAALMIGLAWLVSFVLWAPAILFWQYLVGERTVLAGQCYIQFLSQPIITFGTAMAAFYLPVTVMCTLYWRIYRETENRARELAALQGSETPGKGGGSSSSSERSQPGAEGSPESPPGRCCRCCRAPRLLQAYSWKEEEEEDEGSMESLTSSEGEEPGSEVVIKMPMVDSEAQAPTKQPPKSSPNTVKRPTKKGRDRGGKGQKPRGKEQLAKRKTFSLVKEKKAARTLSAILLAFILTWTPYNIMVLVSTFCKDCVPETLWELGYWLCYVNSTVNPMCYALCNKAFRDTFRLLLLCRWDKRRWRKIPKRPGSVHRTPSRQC
# Procedure, shortened: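 Read-out: peak over basal Fluo-4 fluorescence, kinetic at 1 Hz for 4 min after EC80 carbachol (100 nM final). Rat M1-CHO cells, dye loaded 1 h at 37C, compound added 10 min before agonist.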
# [11] = molecular target: Muscarinic acetylcholine receptor M1 (Rattus norvegicus) (UniProt P08482); experiment: qHTS Assay for Antagonists of Acetylcholine Muscarinic M1 Receptor: Measurement of IP-One Response (AID 944); also: nearly all actives have a fitted effect of over 75% in size; also: potency is read from the fitted curve at half-maximal effect
# Procedure, shortened: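 Read-out: HTRF competition between d2-IP1 and Eu-cryptate anti-IP1 antibody, emission 620 and 665 nm. Stimulus was carbachol, EC80 (200 nM), for 30 min in M1-CHO cells (rat receptor), after 10 min compound pre-treatment.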
# [12] = molecular target: Pyruvate kinase PKM (Homo sapiens) (UniProt P14618); experiment: qHTS Assay for Activators of Human Muscle Pyruvate Kinase (AID 954; active = well fitted curve in the direction sought with a large enough effect, not every such curve was filed as active)
# Procedure, shortened: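 A coupled luminescent readout tracked ATP made from ADP by purified PKM2. Final conditions included 0.1 nM enzyme, PEP and ADP at 0.5 and 0.1 mM, pH 7.2 imidazole buffer with BSA, and a one-hour room-temperature reaction.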
# [13] = molecular target: Alpha-galactosidase (Coffea arabica) (UniProt Q42656); experiment: Counterscreen for Glucocerebrosidase Inhibitors: qHTS Assay for Coffee Bean alpha-Galactosidase at pH 4.5 (AID 957)
# Alpha-galactosidase (Coffea arabica), sequence (Q42656 whole entry, looked up): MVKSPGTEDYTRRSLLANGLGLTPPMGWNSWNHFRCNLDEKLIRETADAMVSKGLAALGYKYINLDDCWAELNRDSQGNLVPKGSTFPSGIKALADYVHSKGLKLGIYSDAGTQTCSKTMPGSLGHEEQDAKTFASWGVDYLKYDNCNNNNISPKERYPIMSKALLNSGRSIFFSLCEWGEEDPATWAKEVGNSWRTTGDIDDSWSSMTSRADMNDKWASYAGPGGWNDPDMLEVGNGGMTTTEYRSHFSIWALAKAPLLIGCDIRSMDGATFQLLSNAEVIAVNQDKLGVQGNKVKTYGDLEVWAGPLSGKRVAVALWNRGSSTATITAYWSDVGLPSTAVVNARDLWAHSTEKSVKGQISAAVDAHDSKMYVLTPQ
# Procedure, shortened: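 Fluorogenic read-out: 4-methylumbelliferone at Ex 365/Em 440 nm after NaOH/glycine stop (pH 10). Enzyme 2 nM, 4-MU-alpha-galactoside 80 uM, citrate buffer pH 4.5, 20 min RT; normalized to no-enzyme and enzyme controls.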
# [14] = molecular target: Alpha-galactosidase A (Homo sapiens) (UniProt P06280); experiment: Counterscreen for Glucocerebrosidase Inhibitors: qHTS Assay for Human alpha-Galactosidase at pH 4.5 (AID 992)
# Procedure, shortened: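 Citrate buffer pH 4.5, Tween-20 0.005%. Enzyme 2 nM, substrate 80 uM, 20 min RT. Stop pH 10. Fluorescence Ex 365/Em 440. AC50 by Hill fit.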
# [15] = molecular target: alpha-glucosidase (Oryza sativa, rice) (UniProt Q653V4); experiment: Counterscreen for Glucocerebrosidase Inhibitors: qHTS Assay for Rice alpha-Glucosidase at pH 5.0 (AID 997)
# Procedure, shortened: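 Endpoint fluorogenic assay at pH 5.0: compounds (0.7 nM to 77 uM) titrated against 4 nM rice enzyme and 400 uM 4-MU-alpha-glucoside for 20 min at room temperature; NaOH/glycine stop, read ex 365/em 440 nm, Hill-fitted AC50.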
# [16] = molecular target: Alpha-galactosidase (Coffea arabica) (UniProt Q42656); experiment: Counterscreen for Glucocerebrosidase Inhibitors: qHTS Assay for Coffee Bean alpha-Galactosidase at pH 5.9 (AID 998)
# Procedure, shortened: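 Fluorogenic 4-MU substrate hydrolysis, 80 uM substrate and 2 nM coffee bean alpha-galactosidase, pH 5.9 citrate buffer, 20 min at room temperature, then NaOH/glycine stop. Titration 0.7 nM–77 uM, normalized to no-enzyme and enzyme controls, AC50 via Hill equation.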
# [17] = molecular target: Cytochrome P450 1A2 (Homo sapiens) (UniProt P05177); experiment: p450-cyp1a2 (AID 410; calls by dose curve; also: potency is read from the fitted curve at half-maximal effect)
# Cytochrome P450 1A2 (Homo sapiens), sequence (P05177 whole entry, looked up): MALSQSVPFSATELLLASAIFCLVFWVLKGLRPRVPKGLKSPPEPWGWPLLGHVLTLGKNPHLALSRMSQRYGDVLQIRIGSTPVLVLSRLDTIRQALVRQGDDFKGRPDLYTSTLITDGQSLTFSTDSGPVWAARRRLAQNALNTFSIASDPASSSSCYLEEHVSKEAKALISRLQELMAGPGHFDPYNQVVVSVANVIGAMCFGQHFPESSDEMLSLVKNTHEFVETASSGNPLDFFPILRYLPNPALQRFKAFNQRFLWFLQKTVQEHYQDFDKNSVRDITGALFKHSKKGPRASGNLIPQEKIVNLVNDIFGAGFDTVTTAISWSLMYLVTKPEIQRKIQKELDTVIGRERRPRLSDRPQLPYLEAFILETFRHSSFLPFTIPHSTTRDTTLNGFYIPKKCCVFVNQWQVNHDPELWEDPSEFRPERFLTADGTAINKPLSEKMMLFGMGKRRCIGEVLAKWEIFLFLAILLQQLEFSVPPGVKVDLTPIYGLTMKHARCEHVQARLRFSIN
# Procedure, shortened: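 20nM CYP1A2, 100uM Luciferin-ME (=Km), 100mM KPO4; cpd 10 min RT; +NADPH regen, 60 min RT; stop/detect 20 min; luminescence. Normalized to furafylline 57 uM = full inhibition.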
# [18] = molecular target: Glucocorticoid receptor (Homo sapiens) (UniProt P04150); experiment: GR-EFC Redistribution (AID 451; calls by dose curve; also: potency is read from the fitted curve at half-maximal effect); conditions: CHO-K1 GR-EFC translocation, beta-gal luminescence, 2 h
# Procedure, shortened: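 Translocation of GR-ED fusion to nuclear EA restores b-gal, read by luminescence after 1 h room-temperature detection. Engineered CHO-K1 biosensor cells, 1,000/well, exposed 2 h at 37 C to titrations up to 46 uM final.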
# [19] = molecular target: Cytochrome P450 3A4 (Homo sapiens) (UniProt P08684); experiment: qHTS Assay for Inhibitors and Substrates of Cytochrome P450 3A4 (AID 884); also: nearly all actives have a fitted effect of over 50% in size; also: potency is read from the fitted curve at half-maximal effect
# Procedure, shortened: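 Luminescent readout of luciferin produced by CYP3A4 (20 nM) dealkylation of Luciferin-PPXE, 25 uM (its KM). NADPH-driven reaction ran 60 min at RT after 10 min compound preincubation; data scaled to 57 uM ketoconazole as 100% inhibition.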
# [20] = molecular target: Cytochrome P450 2D6 (Homo sapiens) (UniProt P10635); experiment: qHTS Assay for Inhibitors and Substrates of Cytochrome P450 2D6 (AID 891); also: nearly all actives have a fitted effect of over 60% in size; also: potency is read from the fitted curve at half-maximal effect;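 as to activity change, negative = inhibition: luciferin methyl ether substrate demethylated by CYP2D6 with NADPH regeneration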
# Cytochrome P450 2D6 (Homo sapiens), sequence (P10635 whole entry, looked up): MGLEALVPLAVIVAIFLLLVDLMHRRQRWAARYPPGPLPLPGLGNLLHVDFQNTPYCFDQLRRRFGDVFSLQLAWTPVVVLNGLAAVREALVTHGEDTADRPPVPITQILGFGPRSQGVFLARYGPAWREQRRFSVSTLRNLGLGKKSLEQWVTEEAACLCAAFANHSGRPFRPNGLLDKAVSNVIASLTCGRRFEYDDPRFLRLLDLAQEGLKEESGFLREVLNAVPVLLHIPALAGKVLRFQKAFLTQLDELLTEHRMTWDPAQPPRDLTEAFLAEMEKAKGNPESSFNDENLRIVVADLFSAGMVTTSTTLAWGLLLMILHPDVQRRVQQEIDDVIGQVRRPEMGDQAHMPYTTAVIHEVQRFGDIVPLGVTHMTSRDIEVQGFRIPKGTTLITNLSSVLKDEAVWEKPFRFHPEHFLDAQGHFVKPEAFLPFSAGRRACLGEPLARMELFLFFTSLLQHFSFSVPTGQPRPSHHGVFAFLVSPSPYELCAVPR
# Procedure, shortened: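 Luminescent read-out of luciferin formed by 5 nM human CYP2D6 demethylating 30 uM Luciferin-ME EGE (Km level) over 60 min at room temperature after NADPH regeneration addition. Data normalized to full inhibition by 1.43 uM quinidine.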
# [21] = molecular target: Cytochrome P450 2C19 (Homo sapiens) (UniProt P33261); experiment: qHTS Assay for Inhibitors and Substrates of Cytochrome P450 2C19 (AID 899); also: nearly all actives have a fitted effect of over 60% in size; also: potency is read from the fitted curve at half-maximal effect
# Cytochrome P450 2C19 (Homo sapiens), sequence (P33261 whole entry, looked up): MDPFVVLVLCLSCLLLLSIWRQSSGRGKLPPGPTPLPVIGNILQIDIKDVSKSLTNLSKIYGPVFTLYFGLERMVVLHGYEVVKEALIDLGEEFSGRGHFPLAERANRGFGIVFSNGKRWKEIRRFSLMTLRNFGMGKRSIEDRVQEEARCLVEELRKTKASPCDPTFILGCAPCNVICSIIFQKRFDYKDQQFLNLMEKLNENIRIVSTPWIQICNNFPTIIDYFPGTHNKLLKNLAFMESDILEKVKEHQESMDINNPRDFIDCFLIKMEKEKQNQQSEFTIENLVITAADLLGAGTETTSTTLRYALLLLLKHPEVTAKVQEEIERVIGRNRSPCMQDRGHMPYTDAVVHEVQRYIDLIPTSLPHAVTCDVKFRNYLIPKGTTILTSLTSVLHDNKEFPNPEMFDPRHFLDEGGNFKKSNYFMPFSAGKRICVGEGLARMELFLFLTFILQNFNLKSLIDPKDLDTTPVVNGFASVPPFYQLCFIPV
# Procedure, shortened: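 Reactions contain 5nM enzyme, 10uM Luciferin-H EGE (KM) and 50mM KPO4; compound preincubates 10 min at 37C, NADPH regeneration starts turnover for 60 min. Luminescence after detection reagent gives activity.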
# [22] = Confirmation and Secondary Assay for Modulators of Hemoglobin Beta Chain Splicing at IVS2 654 locus (AID 910);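 also: HeLa cells stably carrying EGFP split by mutant beta-globin IVS2-654 intron; per-well total GFP intensity by laser scanning cytometry after 2-day treatment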
# Procedure, shortened: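 Readout: per-well total peak green fluorescence (488 nm ex, 500–520 nm em) from objects 5–250 µm, reflecting correct splicing of an EGFP-654 reporter. Compounds were applied for 2 days at 37 °C to overnight-plated HeLa EGFP-654 cells; controls were DMSO and 500 nM IVS2-654 PNA.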
smiles,measurement,setting,value
Cc1c(N=Cc2c(O)n(CCc3ccccc3)c(=O)[nH]c2=O)c(=O)n(-c2ccccc2)n1C,"activity change, negative = inhibition",[1],-11.1%
same,outcome,[2],inactive
same,Potency,[3],> 20.6 µM
CCOc1ccccc1-n1c(O)c(C=Nc2ccc(N(CC)CC)cc2)c(=O)[nH]c1=O,"activity change, negative = inhibition",[1],3.1%
same,outcome,[2],inactive
same,Potency,[3],> 20.6 µM
CN1[C@@H]2CC[C@H]1CC(O[C@@H](c1ccccc1)c1ccccc1N)C2 (some centres not stated),"activity change, negative = inhibition",[1],12.1% [at 38 µM]
same,Potency,[3],> 46 µM
same,outcome,[4],inactive
same,outcome,[5],inactive
same,Potency,[6],inactive
same,Potency,[7],inactive
same,Potency,[8],inactive
same,outcome,[9],inactive
same,Potency,[10],0.0141 µM (active)
same,Potency,[11],0.0071 µM (active)
same,outcome,[12],inactive
same,outcome,[13],inactive
same,outcome,[14],inactive
same,outcome,[15],inactive
same,outcome,[16],inactive
O=c1cccc2n1C[C@@H]1C[C@H]2CN2CCCC[C@H]12,Potency,[17],1.26 µM (active)
same,Potency,[3],> 46 µM
same,Potency,[18],> 46 µM
same,outcome,[4],inactive
same,outcome,[5],inactive
same,Potency,[7],inactive
O=P(c1ccccc1)(c1ccccc1)N1CC2(CC2)CC(O)(c2ccccc2)C1 (configuration not stated),Potency,[17],inactive
same,outcome,[4],inactive
CCCc1cc2c(n1CCO)C(C)C1CN(C(=O)c3ccccc3)C(C)(C(=O)OC)C21 (configuration not stated),Potency,[17],inactive
same,outcome,[4],inactive
same,outcome,[5],inactive
same,Potency,[8],inactive
COC(=O)C1(C)C=C2C(=C(C)C(=O)C2C)CN1 (configuration not stated),Potency,[17],31.6 µM (active)
same,outcome,[4],inactive
same,outcome,[5],inactive
CCCc1cc2c(n1Cc1ccc(C)cc1)C(C)C1CN(C(=O)c3ccccc3)C(C)(C(=O)OC)C21 (configuration not stated),Potency,[17],7.94 µM (active)
same,outcome,[4],inactive
same,Potency,[19],3.16 µM (active)
same,Potency,[8],inactive
C=C1C/C(=C\C)C(=O)O[C@@H]2CCN3CC=C(COC(=O)[C@]1(C)O)[C@H]23,Potency,[17],inactive
same,Potency,[3],> 46 µM
same,outcome,[4],inactive
same,outcome,[5],inactive
same,Potency,[7],inactive
same,Potency,[20],inactive
same,Potency,[21],inactive
CCCCCCCCCCCCCC(=O)O[C@H]1[C@@H](C)[C@@]2(O)[C@@H](C=C(CO)C[C@]3(O)C(=O)C(C)=C[C@@H]23)C2C(C)(C)[C@]21OC(C)=O (some centres not stated),Potency,[17],inactive
same,Potency,[3],> 46 µM
same,outcome,[4],inactive
same,Potency,[6],inactive
same,Potency,[8],inactive
same,Potency,[10],0.02 µM (active)
same,Potency,[11],inactive
same,outcome,[12],inactive
same,outcome,[13],inactive
same,outcome,[14],inactive
same,outcome,[15],inactive
same,outcome,[16],inactive
COc1ccc2c(c1O)-c1c(OC)c(OC)cc3c1[C@@H](C2)N(C)CC3,Potency,[17],15.8 µM (active)
same,Potency,[3],> 46 µM
same,Potency,[18],> 46 µM
same,Potency,[7],inactive
same,Potency,[19],inactive
same,Potency,[21],inactive
same,Potency,[22],inactive
C=C(CC1(C(C)NP(=O)(c2ccccc2)c2ccccc2)CC1)c1ccccc1 (configuration not stated),Potency,[17],15.8 µM (active)
same,outcome,[4],inactive
same,Potency,[7],7.94 µM (active)
same,Potency,[19],3.98 µM (active)
same,Potency,[8],inactive
C[C@@]12CC[C@H](O)C[C@@H]1CC[C@H]1[C@H]2C[C@@H](O)[C@]2(C)[C@@H](C3=CC(=O)OC3)CC[C@@]12O,Potency,[17],inactive
same,Potency,[3],> 46 µM
same,Potency,[18],> 46 µM
same,outcome,[4],inactive
same,Potency,[7],inactive
same,Potency,[20],inactive
same,Potency,[21],inactive
CC[C@@]12CCCN3CC[C@@]4(c5ccc(OC)c(O)c5N(C(C)=O)[C@H]4CC1)[C@H]32,Potency,[17],inactive
same,Potency,[3],> 46 µM
same,outcome,[4],inactive
same,outcome,[5],inactive
same,Potency,[7],inactive
same,Potency,[21],0.794 µM (active)
C[C@@H]1CCC/C=C\[C@H]2C[C@H](O)C[C@@H]2[C@H](O)/C=C\C(=O)O1,Potency,[17],inactive
same,Potency,[3],> 46 µM
same,outcome,[4],inactive
same,outcome,[5],inactive
same,Potency,[7],inactive
same,Potency,[20],inactive
same,Potency,[21],inactive
CN1C[C@H](CO)C=C2c3cccc4[nH]cc(c34)C[C@H]21,Potency,[17],1 µM (active)
same,Potency,[3],> 46 µM
same,Potency,[18],> 46 µM
same,outcome,[4],inactive
same,outcome,[5],inactive
same,Potency,[20],0.0251 µM (active)
